# From ChEMBL document CHEMBL1961873, “Compounds: GSK PKIS; Assays: Nanosyn kinase panel” (2012)
# Experiments:
# [1] = target: RAC-alpha serine/threonine-protein kinase (Homo sapiens) (UniProt P31749); conditions: at 0.1 µM
# [2] = target: RAC-alpha serine/threonine-protein kinase (Homo sapiens) (UniProt P31749); conditions: at 1 µM
# [3] = target: RAC-beta serine/threonine-protein kinase (Homo sapiens) (UniProt P31751); conditions: at 0.1 µM
# [4] = target: RAC-beta serine/threonine-protein kinase (Homo sapiens) (UniProt P31751); conditions: at 1 µM
# [5] = target: RAC-gamma serine/threonine-protein kinase (Homo sapiens) (UniProt Q9Y243); conditions: at 0.1 µM
# [6] = target: RAC-gamma serine/threonine-protein kinase (Homo sapiens) (UniProt Q9Y243); conditions: at 1 µM
# [7] = target: G protein-coupled receptor kinase 6 (Homo sapiens) (UniProt P43250); conditions: at 0.1 µM
# [8] = target: G protein-coupled receptor kinase 6 (Homo sapiens) (UniProt P43250); conditions: at 1 µM
# [9] = target: T1, Rhodopsin kinase GRK7 (Homo sapiens) (UniProt Q8WTQ7); conditions: at 0.1 µM
# T1 sequence (whole entry): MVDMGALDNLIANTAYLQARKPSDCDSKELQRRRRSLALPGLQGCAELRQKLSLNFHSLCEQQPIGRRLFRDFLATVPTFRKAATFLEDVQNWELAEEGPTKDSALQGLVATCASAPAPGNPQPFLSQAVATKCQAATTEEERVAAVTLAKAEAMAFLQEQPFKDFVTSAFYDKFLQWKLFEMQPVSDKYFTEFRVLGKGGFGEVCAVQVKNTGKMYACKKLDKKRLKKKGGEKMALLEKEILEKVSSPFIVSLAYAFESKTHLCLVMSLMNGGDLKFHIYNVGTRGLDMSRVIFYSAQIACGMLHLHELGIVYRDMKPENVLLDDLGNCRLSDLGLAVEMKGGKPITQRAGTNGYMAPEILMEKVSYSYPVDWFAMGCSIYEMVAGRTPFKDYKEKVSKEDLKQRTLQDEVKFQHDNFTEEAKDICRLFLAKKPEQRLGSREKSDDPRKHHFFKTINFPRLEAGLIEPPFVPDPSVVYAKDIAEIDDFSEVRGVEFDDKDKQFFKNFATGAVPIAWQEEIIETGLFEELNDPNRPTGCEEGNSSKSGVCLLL
# [10] = target: T1, Rhodopsin kinase GRK7 (Homo sapiens); conditions: at 1 µM
# [11] = target: Serine/threonine-protein kinase MRCK alpha (Homo sapiens) (UniProt Q5VT25); conditions: at 0.1 µM
# [12] = target: Serine/threonine-protein kinase MRCK alpha (Homo sapiens) (UniProt Q5VT25); conditions: at 1 µM
# [13] = target: Serine/threonine-protein kinase MRCK beta (Homo sapiens) (UniProt Q9Y5S2); conditions: at 0.1 µM
# [14] = target: Serine/threonine-protein kinase MRCK beta (Homo sapiens) (UniProt Q9Y5S2); conditions: at 1 µM
# [15] = target: Ribosomal protein S6 kinase alpha-5 (Homo sapiens) (UniProt O75582); conditions: at 0.1 µM
# [16] = target: Ribosomal protein S6 kinase alpha-5 (Homo sapiens) (UniProt O75582); conditions: at 1 µM
# [17] = target: Ribosomal protein S6 kinase alpha-4 (Homo sapiens) (UniProt O75676); conditions: at 0.1 µM
# [18] = target: Ribosomal protein S6 kinase alpha-4 (Homo sapiens) (UniProt O75676); conditions: at 1 µM
# [19] = target: Ribosomal protein S6 kinase beta-1 (Homo sapiens) (UniProt P23443); conditions: at 0.1 µM
# [20] = target: Ribosomal protein S6 kinase beta-1 (Homo sapiens) (UniProt P23443); conditions: at 1 µM
# Chain of Ribosomal protein S6 kinase alpha-4 (Homo sapiens) (O75676 whole entry, looked up): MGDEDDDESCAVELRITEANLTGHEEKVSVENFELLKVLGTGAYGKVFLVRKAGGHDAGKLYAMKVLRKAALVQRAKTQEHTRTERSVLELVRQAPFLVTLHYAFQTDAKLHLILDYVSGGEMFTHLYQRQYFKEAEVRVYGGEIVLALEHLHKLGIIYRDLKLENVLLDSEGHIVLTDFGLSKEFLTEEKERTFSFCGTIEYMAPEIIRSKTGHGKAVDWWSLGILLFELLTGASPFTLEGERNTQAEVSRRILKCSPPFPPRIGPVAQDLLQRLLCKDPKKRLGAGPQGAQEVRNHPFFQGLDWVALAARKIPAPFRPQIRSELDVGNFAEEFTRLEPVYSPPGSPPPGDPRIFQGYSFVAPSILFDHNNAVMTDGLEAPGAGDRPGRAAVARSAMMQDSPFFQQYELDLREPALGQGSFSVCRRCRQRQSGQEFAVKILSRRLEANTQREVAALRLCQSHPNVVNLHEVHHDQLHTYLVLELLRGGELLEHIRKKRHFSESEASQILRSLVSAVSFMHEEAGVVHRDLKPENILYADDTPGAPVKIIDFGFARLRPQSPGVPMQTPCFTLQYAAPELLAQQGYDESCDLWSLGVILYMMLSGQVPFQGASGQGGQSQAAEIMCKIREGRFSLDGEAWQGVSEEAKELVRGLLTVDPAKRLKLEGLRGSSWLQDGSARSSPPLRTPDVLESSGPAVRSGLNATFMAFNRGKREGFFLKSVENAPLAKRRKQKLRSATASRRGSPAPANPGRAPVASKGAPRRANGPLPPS
# Chain of G protein-coupled receptor kinase 6 (Homo sapiens) (P43250 whole entry, looked up): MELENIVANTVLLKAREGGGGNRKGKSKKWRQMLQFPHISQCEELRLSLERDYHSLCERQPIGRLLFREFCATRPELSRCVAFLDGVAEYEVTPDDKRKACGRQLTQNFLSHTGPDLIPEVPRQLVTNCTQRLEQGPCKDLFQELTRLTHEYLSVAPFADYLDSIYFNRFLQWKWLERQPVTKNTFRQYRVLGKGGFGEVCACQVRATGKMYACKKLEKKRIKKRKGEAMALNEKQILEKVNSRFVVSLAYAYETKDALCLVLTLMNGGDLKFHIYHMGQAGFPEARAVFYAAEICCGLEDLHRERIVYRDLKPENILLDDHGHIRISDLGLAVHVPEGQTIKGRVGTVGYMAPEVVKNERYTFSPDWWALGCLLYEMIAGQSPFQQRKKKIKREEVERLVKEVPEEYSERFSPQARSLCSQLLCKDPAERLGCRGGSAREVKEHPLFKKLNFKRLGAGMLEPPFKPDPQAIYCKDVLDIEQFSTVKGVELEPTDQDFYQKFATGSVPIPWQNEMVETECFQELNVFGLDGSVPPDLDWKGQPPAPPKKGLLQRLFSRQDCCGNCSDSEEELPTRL
# Chain of RAC-beta serine/threonine-protein kinase (Homo sapiens) (P31751 whole entry): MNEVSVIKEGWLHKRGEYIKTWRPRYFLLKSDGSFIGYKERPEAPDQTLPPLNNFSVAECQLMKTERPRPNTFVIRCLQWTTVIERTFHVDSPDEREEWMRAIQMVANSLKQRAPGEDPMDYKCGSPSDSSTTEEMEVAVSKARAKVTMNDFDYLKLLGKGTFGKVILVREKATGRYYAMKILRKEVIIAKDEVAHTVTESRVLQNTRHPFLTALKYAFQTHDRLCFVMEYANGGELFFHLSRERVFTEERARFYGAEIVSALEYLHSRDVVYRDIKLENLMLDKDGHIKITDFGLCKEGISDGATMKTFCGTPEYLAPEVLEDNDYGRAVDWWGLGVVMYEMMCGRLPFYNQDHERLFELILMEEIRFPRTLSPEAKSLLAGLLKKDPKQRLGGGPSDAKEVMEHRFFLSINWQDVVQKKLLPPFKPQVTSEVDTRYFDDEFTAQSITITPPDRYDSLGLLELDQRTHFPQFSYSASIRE
# Chain of RAC-alpha serine/threonine-protein kinase (Homo sapiens) (P31749 whole entry): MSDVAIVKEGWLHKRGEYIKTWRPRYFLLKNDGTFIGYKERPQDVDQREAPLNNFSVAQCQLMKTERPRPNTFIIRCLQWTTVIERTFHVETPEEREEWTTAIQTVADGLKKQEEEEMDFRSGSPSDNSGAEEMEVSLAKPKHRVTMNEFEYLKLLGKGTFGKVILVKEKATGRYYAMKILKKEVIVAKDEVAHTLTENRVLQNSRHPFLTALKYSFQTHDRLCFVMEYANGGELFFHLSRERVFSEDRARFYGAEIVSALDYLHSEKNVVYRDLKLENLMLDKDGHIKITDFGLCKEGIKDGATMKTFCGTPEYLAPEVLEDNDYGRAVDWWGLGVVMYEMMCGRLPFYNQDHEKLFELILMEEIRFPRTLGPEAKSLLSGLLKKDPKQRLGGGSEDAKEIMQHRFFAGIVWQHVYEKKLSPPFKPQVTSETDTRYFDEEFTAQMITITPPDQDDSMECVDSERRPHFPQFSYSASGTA
# Chain of Serine/threonine-protein kinase MRCK alpha (Homo sapiens) (Q5VT25 whole entry): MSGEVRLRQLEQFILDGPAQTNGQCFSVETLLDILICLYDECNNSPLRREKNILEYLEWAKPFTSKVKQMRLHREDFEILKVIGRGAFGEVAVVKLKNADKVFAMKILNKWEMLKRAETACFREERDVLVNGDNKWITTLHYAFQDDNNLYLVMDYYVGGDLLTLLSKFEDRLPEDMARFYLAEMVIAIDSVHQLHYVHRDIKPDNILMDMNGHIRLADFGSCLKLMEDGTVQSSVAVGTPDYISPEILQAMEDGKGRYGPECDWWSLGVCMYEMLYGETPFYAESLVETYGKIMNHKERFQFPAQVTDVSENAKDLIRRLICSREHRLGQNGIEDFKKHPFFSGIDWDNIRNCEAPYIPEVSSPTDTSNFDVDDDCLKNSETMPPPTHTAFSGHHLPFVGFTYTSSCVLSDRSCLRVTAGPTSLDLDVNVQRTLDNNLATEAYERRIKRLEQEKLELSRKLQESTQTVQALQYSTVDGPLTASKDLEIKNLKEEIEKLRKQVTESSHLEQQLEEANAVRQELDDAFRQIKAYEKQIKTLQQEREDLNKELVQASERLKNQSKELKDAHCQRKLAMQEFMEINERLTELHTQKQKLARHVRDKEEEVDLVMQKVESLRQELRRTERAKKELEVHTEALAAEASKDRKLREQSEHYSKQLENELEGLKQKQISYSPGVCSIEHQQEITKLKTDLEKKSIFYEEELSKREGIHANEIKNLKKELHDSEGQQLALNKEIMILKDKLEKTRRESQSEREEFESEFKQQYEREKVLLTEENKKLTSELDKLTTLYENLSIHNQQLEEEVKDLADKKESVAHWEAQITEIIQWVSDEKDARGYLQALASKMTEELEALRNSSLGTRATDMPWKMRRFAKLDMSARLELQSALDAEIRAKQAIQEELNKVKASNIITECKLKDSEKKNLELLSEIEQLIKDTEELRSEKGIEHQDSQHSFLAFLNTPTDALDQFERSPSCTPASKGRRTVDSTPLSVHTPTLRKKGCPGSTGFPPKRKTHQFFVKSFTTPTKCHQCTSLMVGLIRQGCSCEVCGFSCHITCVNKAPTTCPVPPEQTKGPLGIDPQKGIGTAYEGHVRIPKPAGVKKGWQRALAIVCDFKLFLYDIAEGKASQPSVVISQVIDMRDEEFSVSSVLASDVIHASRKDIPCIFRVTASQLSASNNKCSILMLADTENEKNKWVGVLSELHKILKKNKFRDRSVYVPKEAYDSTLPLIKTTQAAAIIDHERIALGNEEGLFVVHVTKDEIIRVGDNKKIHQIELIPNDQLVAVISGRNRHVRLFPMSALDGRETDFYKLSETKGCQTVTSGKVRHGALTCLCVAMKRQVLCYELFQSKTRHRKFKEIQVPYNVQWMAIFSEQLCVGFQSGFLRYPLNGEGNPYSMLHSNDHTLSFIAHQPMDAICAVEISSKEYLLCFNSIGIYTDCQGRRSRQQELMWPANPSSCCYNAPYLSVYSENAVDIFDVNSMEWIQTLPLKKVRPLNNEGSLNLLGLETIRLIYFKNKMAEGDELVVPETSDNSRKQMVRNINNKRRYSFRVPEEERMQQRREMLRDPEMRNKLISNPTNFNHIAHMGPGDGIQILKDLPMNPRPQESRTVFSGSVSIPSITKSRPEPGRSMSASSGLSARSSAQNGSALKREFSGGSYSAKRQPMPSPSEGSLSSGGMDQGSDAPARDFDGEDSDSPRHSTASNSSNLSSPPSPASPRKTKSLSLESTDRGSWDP
# Chain of Ribosomal protein S6 kinase alpha-5 (Homo sapiens) (O75582 whole entry, looked up): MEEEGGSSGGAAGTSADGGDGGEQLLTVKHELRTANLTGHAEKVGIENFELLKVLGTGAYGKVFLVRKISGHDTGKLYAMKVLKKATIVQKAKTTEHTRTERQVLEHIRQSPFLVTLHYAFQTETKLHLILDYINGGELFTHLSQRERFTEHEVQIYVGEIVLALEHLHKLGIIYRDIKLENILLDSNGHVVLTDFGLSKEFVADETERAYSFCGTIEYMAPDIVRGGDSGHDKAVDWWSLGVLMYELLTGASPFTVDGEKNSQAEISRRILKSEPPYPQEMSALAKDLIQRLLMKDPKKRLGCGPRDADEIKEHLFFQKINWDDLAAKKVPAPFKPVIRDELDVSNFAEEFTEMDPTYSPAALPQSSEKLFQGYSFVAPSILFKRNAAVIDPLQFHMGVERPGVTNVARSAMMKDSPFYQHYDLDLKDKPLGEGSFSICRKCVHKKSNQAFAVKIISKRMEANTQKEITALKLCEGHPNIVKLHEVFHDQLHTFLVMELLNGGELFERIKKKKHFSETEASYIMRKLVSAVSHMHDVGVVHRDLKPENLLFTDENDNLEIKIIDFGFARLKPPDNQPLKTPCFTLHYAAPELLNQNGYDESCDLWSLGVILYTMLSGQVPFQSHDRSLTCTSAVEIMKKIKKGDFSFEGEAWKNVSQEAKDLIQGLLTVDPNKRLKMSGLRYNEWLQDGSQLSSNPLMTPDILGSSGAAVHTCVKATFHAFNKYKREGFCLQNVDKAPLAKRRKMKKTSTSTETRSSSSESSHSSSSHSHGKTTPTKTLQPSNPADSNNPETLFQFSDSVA
SMILES,inhibition [1],inhibition [2],inhibition [3],inhibition [4],inhibition [5],inhibition [6],inhibition [7],inhibition [8],inhibition [9],inhibition [10],inhibition [11],inhibition [12],inhibition [13],inhibition [14],inhibition [15],inhibition [16],inhibition [17],inhibition [18],inhibition [19],inhibition [20]
CCCN1CCCC(c2ccc(Nc3nc(Nc4cc(F)ccc4C(N)=O)c4cc[nH]c4n3)c(OC)c2)C1 (stereo not given),0.39%,0.27%,1.85%,1.92%,0.52%,2.18%,5.66%,25.3%,3.88%,16.6%,1.76%,17.9%,1.55%,13%,4.88%,5.31%,1.64%,7.01%,1.93%,4.24%
N#Cc1cccc(Nc2nccc(-c3cnn4ncccc34)n2)c1,0.4%,1.36%,1.11%,1.66%,3.16%,5.1%,2.91%,8.01%,6.46%,21.6%,0%,2.93%,-1.54%,1.01%,3.66%,8.54%,2.1%,8.46%,0.58%,3.59%
COc1cc2ncnc(Nc3ccc(C)c(O)c3)c2cc1OC,0.49%,0.96%,1.99%,1.77%,1.98%,1.76%,6%,5.91%,4.99%,7.5%,0.29%,0.79%,1.59%,0.25%,5.09%,4.76%,4.36%,2.32%,3.34%,2.36%
COc1cccc(-n2nc(C)c3c(N/N=C(\C)c4ccncc4)ncnc32)c1,-0.15%,-0.16%,-0.34%,0.3%,-0.78%,3.59%,0.75%,1.13%,3.79%,0.01%,1.87%,-2.42%,0.02%,-0.47%,0.18%,-0.52%,0.44%,0.3%,0.29%,-0.38%
CCOc1nccc2c1nc(-c1nonc1N)n2CC,0.82%,1.86%,1.97%,1.44%,0.46%,1.25%,4.85%,18.1%,3.99%,8.26%,2.25%,5.56%,1.28%,2.92%,13.2%,45.4%,6.75%,27.6%,13.4%,56.5%
CCS(=O)(=O)c1ccc(OC)c(Nc2ncc(-c3cccc(OC)c3)o2)c1,0.36%,0.85%,1.41%,0.82%,1.04%,-0.57%,-1.06%,-5%,-0.18%,-8.47%,-0.07%,-0.94%,-0.48%,0.59%,3.23%,7.32%,-0.21%,3.76%,0.98%,1.18%
Cc1ccc2c(c1)/C(=N/Nc1ccc(S(N)(=O)=O)cc1)C(=O)N2,0.76%,-0.7%,2.19%,-0.04%,-1.25%,0.38%,-0.52%,-1.05%,0.29%,4.95%,0.22%,1.3%,-0.79%,1.36%,0.95%,1.23%,-1.41%,2.32%,0.52%,2.59%
COC(=O)c1cncc(/C=C/c2c(C)cc(O)cc2C)c1,1.01%,0.52%,1.09%,1.16%,1.47%,1.17%,7.47%,9.38%,3.31%,3.95%,-0.75%,4.85%,-0.09%,0.48%,3.93%,4.33%,2.57%,3.67%,1.37%,1.04%
c1ccc(Nc2ncc(-c3ccccc3)o2)cc1,1.4%,0.83%,0.54%,2.99%,1.75%,3.46%,4.61%,4.8%,9.62%,4.71%,1.05%,2.6%,-0.11%,0.28%,3.68%,3.58%,2.52%,3.34%,3.16%,5%
Cc1cc(-c2ccccn2)cc(C)c1/C=C/c1cncc(-c2nn[nH]n2)c1,1.14%,0.85%,0.53%,1.57%,2.14%,2.17%,5.67%,1.26%,9.3%,7.66%,2.46%,1.25%,0.75%,0.41%,3.34%,2.91%,0.46%,1.78%,0.44%,1.44%
Cc1ccc(C(=O)NC2CC2)cc1-c1ccc2[nH]ncc2c1,-2.21%,-1.97%,-3.64%,-3.23%,-4.12%,0.95%,1.1%,-1.57%,-1.33%,-8.83%,1.33%,0.57%,0.35%,5.75%,-4.06%,-3.97%,-1.94%,-1.58%,-1.62%,-3.02%
CS(=O)(=O)Nc1cccc(-c2ccc3c(NC(=O)C4CC4)n[nH]c3c2)c1,0.47%,-0.39%,0.26%,0.15%,0.35%,-2.8%,1.58%,-0.72%,0.25%,2.21%,1.58%,2.47%,0.84%,1.32%,1.49%,1.04%,0.62%,2.85%,1.15%,1.9%
COc1cc2ncn(-c3cc(OCc4ccccc4S(C)(=O)=O)c(C#N)s3)c2cc1OC,1.44%,1.02%,2.07%,1.33%,2.7%,1.68%,13.8%,3.6%,8.51%,40.4%,1.12%,5.41%,1.99%,4.7%,8.16%,11%,3.93%,10%,3.14%,5.33%
